Experimental data from ChEMBL document CHEMBL4513135, “CO-ADD screening of IQOG CSIS (Spain) compounds”.
Potency and affinity values are given separately.

These molecules were tested on Staphylococcus aureus. Conditions: Concentration 32 ug.mL-1; ASSAY_TEST Inhibition of Bacterial Growth; detection method Absorption (OD600); MEDIA CAMHB; plate type 384well; NBS; CORNING #3640; time 18 hr.

Compared with `C#CCNc1cccc(F)n1`, `Cc1ccc2nc(Cl)c(/C=N/N)cc2c1` is lower in Inhibition: 34.2% for the first, 28.8% for the second.

Going from `COC(=O)/C(=C/c1ccc(O)cc1)NC(=O)c1ccccc1` to `O=C1OC(c2ccccc2)=NC1=Cc1ccc([N+](=O)[O-])cc1`, the Inhibition rises from 4.82% to 5.7%.

Going from `c1ccc(COc2ccc3[nH]ccc3c2)cc1` to `CC#CCN(C)Cc1cc2cc(OCc3ccccc3)ccc2n1C.O=C(O)C(=O)O`, the Inhibition rises from 4.67% to 7.01%.

Compared with `CC1=NC(=Cc2ccccc2)C(=O)S1`, `CSC1=NC(=Cc2ccccc2)C(=O)N1C` is lower in Inhibition: 13.03% for the first, 5.89% for the second.

Compared with `COc1cc(C2C(C#N)=C(N)Oc3ccc4ccccc4c32)ccc1O` (stereo not drawn), `COc1cccc(C2C(C#N)=C(N)Oc3ccc4ccccc4c32)c1` (stereo not drawn) is higher in Inhibition: 37.28% for the first, 40.42% for the second.

Compared with `COc1cc(C2CC2(N)C(=O)O)ccc1O` (stereo not drawn), `Cl.NC1(C(=O)O)CC1c1cccc(Cl)c1` (stereo not drawn) is higher in Inhibition: 4.38% for the first, 12.59% for the second.

Going from `Cc1ccc2nc(Cl)c(/C=N/C(C)(C)C)cc2c1` to `CCOC(=O)c1cc2cc(OC)ccc2n1C`, the Inhibition falls from 28.46% to -7.5%.

Compared with `Cl.ClCCCCN1CCCCC1`, `N#Cc1c(Cl)nc(N2CCCCC2)c(C#N)c1-c1ccccc1` is lower in Inhibition: 1.62% for the first, -12.16% for the second.

Compared with `COc1ccc(-c2cc(-c3ccccc3)c(C#N)c(N)n2)cc1`, `N#Cc1c(N)nc2[nH]nc(N)c2c1-c1ccccc1` is higher in Inhibition: 10.32% for the first, 40.83% for the second.

First: O=C(Cc1c[nH]c2ccccc12)NN=C1CCCCCC1
Second: O=C(Cc1ccccc1)N/N=C/c1c[nH]c2ccccc12
The Inhibition of the first is higher: 10.21% for the first, 9.24% for the second.

Compared with `N#CCC(=C(C#N)C#N)c1ccccc1`, `C=C1CN(C)c2c(C#N)c(-c3ccccc3)c(C#N)c(=N)n21` is lower in Inhibition: 11.65% for the first, 11.22% for the second.

First: COc1ccc(C2C(C#N)=C(Cl)Oc3c2ccc2ccccc32)cc1OC (stereo not drawn)
Second: COc1ccccc1C1c2c(ccc3ccccc23)OC(=N)C1(Br)C#N (stereo not drawn)
The Inhibition of the first is lower: -3.84% for the first, 32.97% for the second.

First: Cc1nc2c3cnn(-c4ccccc4)c3nc(C)n2n1
Second: N#CC1(Br)C(=NBr)Oc2ccc3ccccc3c2C1c1ccccc1 (stereo not drawn)
The Inhibition of the first is higher: 14.43% for the first, 7.34% for the second.

Compared with `Cc1ccccc1-c1c(C=N)c(N)nc2c1S(=O)(=O)OC2(C)C`, `CC1=C(C(=O)N2[C@@H]3C[C@H]4CCC3(CS2(=O)=O)C4(C)C)C(c2ccccc2)C(C#N)=C(N)O1` (stereo partly drawn) is lower in Inhibition: 11.29% for the first, -1.02% for the second.

First: O=C1NC(=S)N/C1=C\c1ccccc1
Second: CC1(C)OC(=O)C(=Cc2ccc([N+](=O)[O-])cc2)C(=O)O1
The Inhibition of the first is lower: 13.95% for the first, 28.78% for the second.

First: CN(C)c1nc(N)c(C#N)cc1C#N
Second: CN1C/C(=C\Cl)n2c1c(C#N)cc(C#N)c2=O
The Inhibition of the first is lower: 20.41% for the first, 23.22% for the second.

Going from `CCC(CC)NNC(=O)c1c[nH]c2ccccc12.Cl` to `C/C(=N\NC(=O)c1cc2ccccc2n1Cc1ccccc1)C1CC1`, the Inhibition rises from 4.35% to 7.87%.

Compared with `CN(Cc1cn(Cc2ccccc2)nn1)Cc1cc2cc(OCCCC3CCN(Cc4ccccc4)CC3)ccc2n1C`, `N#Cc1c(N)nc(NC2CCN(Cc3ccccc3)CC2)c(C#N)c1-c1ccccc1` is higher in Inhibition: 10.05% for the first, 33.89% for the second.

Compared with `N#Cc1cc(C#N)c(N2CCCC2)nc1N1CCCC1`, `CC1Cc2c(Br)nc3nc4c(c(N)c3c2NC1=O)CCCC4` (stereo not drawn) is higher in Inhibition: 17.61% for the first, 27.55% for the second.

Work on `CCOC(=O)C1=C(C)NC(N)=C(C#N)C1c1ccc([N+](=O)[O-])cc1` (stereo not drawn) yielded an Inhibition of 22.51%.

The molecules below were run on Escherichia coli. Conditions: Concentration 32 ug.mL-1; ASSAY_TEST Inhibition of Bacterial Growth; detection method Absorption (OD600); MEDIA CAMHB; plate type 384well; NBS; CORNING #3640; time 18 hr.

Compared with `C#CCNc1cccc(F)n1`, `Cc1ccc2nc(Cl)c(/C=N/N)cc2c1` is higher in Inhibition: -22.48% for the first, 25.39% for the second.

Going from `COC(=O)/C(=C/c1ccc(O)cc1)NC(=O)c1ccccc1` to `O=C1OC(c2ccccc2)=NC1=Cc1ccc([N+](=O)[O-])cc1`, the Inhibition falls from 15.96% to 7.71%.

Going from `c1ccc(COc2ccc3[nH]ccc3c2)cc1` to `CC#CCN(C)Cc1cc2cc(OCc3ccccc3)ccc2n1C.O=C(O)C(=O)O`, the Inhibition rises from 3.23% to 5.45%.

Going from `CC1=NC(=Cc2ccccc2)C(=O)S1` to `CSC1=NC(=Cc2ccccc2)C(=O)N1C`, the Inhibition rises from 9.12% to 10.03%.

First: COc1cc(C2C(C#N)=C(N)Oc3ccc4ccccc4c32)ccc1O (stereo not drawn)
Second: COc1cccc(C2C(C#N)=C(N)Oc3ccc4ccccc4c32)c1 (stereo not drawn)
The Inhibition of the first is lower: -11.46% for the first, -5.36% for the second.

First: COc1cc(C2CC2(N)C(=O)O)ccc1O (stereo not drawn)
Second: Cl.NC1(C(=O)O)CC1c1cccc(Cl)c1 (stereo not drawn)
The Inhibition of the first is lower: -1.72% for the first, 12.02% for the second.

First: Cc1ccc2nc(Cl)c(/C=N/C(C)(C)C)cc2c1
Second: CCOC(=O)c1cc2cc(OC)ccc2n1C
The Inhibition of the first is higher: 12.92% for the first, -9.48% for the second.

First: Cl.ClCCCCN1CCCCC1
Second: N#Cc1c(Cl)nc(N2CCCCC2)c(C#N)c1-c1ccccc1
The Inhibition of the first is lower: -1.96% for the first, 17.72% for the second.

Compared with `COc1ccc(-c2cc(-c3ccccc3)c(C#N)c(N)n2)cc1`, `N#Cc1c(N)nc2[nH]nc(N)c2c1-c1ccccc1` is higher in Inhibition: -23.38% for the first, -6.5% for the second.

Compared with `O=C(Cc1c[nH]c2ccccc12)NN=C1CCCCCC1`, `O=C(Cc1ccccc1)N/N=C/c1c[nH]c2ccccc12` is higher in Inhibition: 6.07% for the first, 17.46% for the second.

Going from `N#CCC(=C(C#N)C#N)c1ccccc1` to `C=C1CN(C)c2c(C#N)c(-c3ccccc3)c(C#N)c(=N)n21`, the Inhibition falls from 4.41% to -20.05%.

First: COc1ccc(C2C(C#N)=C(Cl)Oc3c2ccc2ccccc32)cc1OC (stereo not drawn)
Second: COc1ccccc1C1c2c(ccc3ccccc23)OC(=N)C1(Br)C#N (stereo not drawn)
The Inhibition of the first is lower: -30% for the first, -9.16% for the second.

Compared with `Cc1nc2c3cnn(-c4ccccc4)c3nc(C)n2n1`, `N#CC1(Br)C(=NBr)Oc2ccc3ccccc3c2C1c1ccccc1` (stereo not drawn) is lower in Inhibition: 10.35% for the first, 1.03% for the second.

First: Cc1ccccc1-c1c(C=N)c(N)nc2c1S(=O)(=O)OC2(C)C
Second: CC1=C(C(=O)N2[C@@H]3C[C@H]4CCC3(CS2(=O)=O)C4(C)C)C(c2ccccc2)C(C#N)=C(N)O1 (stereo partly drawn)
The Inhibition of the first is lower: 8.66% for the first, 15% for the second.

First: O=C1NC(=S)N/C1=C\c1ccccc1
Second: CC1(C)OC(=O)C(=Cc2ccc([N+](=O)[O-])cc2)C(=O)O1
The Inhibition of the first is lower: 8.87% for the first, 10.5% for the second.

Compared with `CN(C)c1nc(N)c(C#N)cc1C#N`, `CN1C/C(=C\Cl)n2c1c(C#N)cc(C#N)c2=O` is lower in Inhibition: 5.07% for the first, -15.97% for the second.

Compared with `CCC(CC)NNC(=O)c1c[nH]c2ccccc12.Cl`, `C/C(=N\NC(=O)c1cc2ccccc2n1Cc1ccccc1)C1CC1` is higher in Inhibition: 0.83% for the first, 7.24% for the second.

First: CN(Cc1cn(Cc2ccccc2)nn1)Cc1cc2cc(OCCCC3CCN(Cc4ccccc4)CC3)ccc2n1C
Second: N#Cc1c(N)nc(NC2CCN(Cc3ccccc3)CC2)c(C#N)c1-c1ccccc1
The Inhibition of the first is lower: -17.67% for the first, -2.79% for the second.

First: N#Cc1cc(C#N)c(N2CCCC2)nc1N1CCCC1
Second: CC1Cc2c(Br)nc3nc4c(c(N)c3c2NC1=O)CCCC4 (stereo not drawn)
The Inhibition of the first is higher: 8.77% for the first, -12.78% for the second.

`CCOC(=O)C1=C(C)NC(N)=C(C#N)C1c1ccc([N+](=O)[O-])cc1` (stereo not drawn) showed an Inhibition of -7.02%.
